Screening results (PubChem)
This is one part of a sample in which hits are shown more often than they occur.
RE007 growth inh = less growth of the S. pombe RE007 Vpr strain. S. pombe RE007 Vpr strain, BacTiter-Glo ATP luminescence, 24 h. Potency, µM (top dose mostly 92.2 µM), actives largely listed as inhibitors. hit rate 0.21% among 360,000. AID 651644; active means well fitted falling curve with a large enough effect; inconclusive means small, poorly fitted or top-dose-only effect; inactive means no such curve, though single readings can be large or run the other way; further: nearly all actives have a fitted effect of over 50% in size
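Fission yeast RE007 carrying one integrated HIV-1 vpr copy, seeded at OD 0.01 in PMG+AL medium with 23 nL pinned compound. Grown 24 h at 30 degrees; viability read by BacTiter-Glo luminescence after 5 min.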
LmPK inhibitor = LmPK (Leishmania mexicana) enzyme inhibition | purified LmPK, Kinase-Glo ATP luminescence, 1 h | Potency, µM (titrated, usually from 57.5 µM), usual class: inhibitors | hit rate 0.37% among 290,000 | AID 1721
Target sequence (Q27686 whole entry, looked up): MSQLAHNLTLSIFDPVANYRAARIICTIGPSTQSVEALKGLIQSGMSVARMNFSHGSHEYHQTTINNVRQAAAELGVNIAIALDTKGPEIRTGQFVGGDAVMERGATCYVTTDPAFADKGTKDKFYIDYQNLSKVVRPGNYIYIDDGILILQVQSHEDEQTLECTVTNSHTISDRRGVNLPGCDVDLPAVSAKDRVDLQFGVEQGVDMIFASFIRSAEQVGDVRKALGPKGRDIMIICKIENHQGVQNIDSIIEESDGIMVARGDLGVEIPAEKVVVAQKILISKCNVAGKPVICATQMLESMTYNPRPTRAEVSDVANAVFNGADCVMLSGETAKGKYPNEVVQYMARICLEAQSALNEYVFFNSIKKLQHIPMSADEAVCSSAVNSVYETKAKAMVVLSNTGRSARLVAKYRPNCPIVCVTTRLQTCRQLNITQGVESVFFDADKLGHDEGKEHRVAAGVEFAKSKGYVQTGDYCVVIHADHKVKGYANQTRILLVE
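ATP generated from ADP (0.1 mM) and PEP (0.5 mM) by 0.1 nM LmPK over 1 h at room temperature (pH 7.2 imidazole buffer) was detected by coupled luciferase luminescence. Values were normalized to uninhibited and no-enzyme wells.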
Shiga inhibitor = blocks Shiga toxin action in Vero cells; inhibition, % at 38.7 µM; hit rate 9.2% among 290,000; AID 2315; Vero cells, Shiga toxin protein synthesis inhibition reporter; in the data active means inhibition mostly above about 28%, no sharp cut-off; inactive means mostly below about 43%
TbPYK inhibitor = inhibitors of Trypanosoma brucei pyruvate kinase; TbPYK enzyme, Kinase-Glo Plus ATP luminescence, 45 min; Q57TT1; hit rate 0.12% among 410,000; Potency, µM (highest dose often 76.8 µM), hits mostly inhibitors; further: nearly all actives have a fitted effect of over 50% in size
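TbPYK + substrate in 50 mM TEA pH 7.2, 100 mM KCl, 10 mM MgCl2, 0.05% BSA, 0.01% Tween-20; cpd pinned; ADP 130 uM final; 45 min RT; Kinase-Glo Plus 10 min; luminescence endpoint.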
FBPA Giardia inh = Giardia lamblia aldolase inhibition. Potency, µM (top dose mostly 59.6 µM), actives largely listed as inhibitors. hit rate 0.71% among 290,000. purified Giardia FBPA. A8B2U2; further: nearly all actives have a fitted effect of over 55% in size
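Giardia FBPA (40 nM reagent) was preincubated 10 min at RT with compound (up to 57.5 uM final), then substrate plus GAPDH/TPI/NAD/arsenate coupling system with diaphorase/resazurin was added; resorufin fluorescence (525/598 nm) was read after 20 min.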
CHX counter = counter-screen for Shiga toxin inhibitors: cycloheximide protein synthesis inhibition; cell reporter, cycloheximide protein synthesis inhibition counterscreen; hit rate 12% among 300,000; max response, %; in the data active means max response mostly above about 13%, no sharp cut-off; inactive means mostly below about 14%; further: read at 38.3 µM for the half of the compounds with a filed dose
Each line names hits and unclear results; the compound was inactive in the other large screens; ! = a repeat was not active. Unless noted, the call rests on the fitted dose curve; in most records, active means well fitted curve in the direction sought with a large enough effect; inconclusive means small, poorly fitted or top-dose-only effect, or another doubt; inactive means no such curve, though single readings can be large; an effect the other way counts as inactive or inconclusive.

CSc1ccc(-c2cc(=O)c3ccccc3o2)cc1	RE007 growth inh inconclusive, Shiga inhibitor 34, CHX counter 40
COc1ccc(-c2c(C)nn3c(-c4ccccc4)cc(-c4ccccc4)nc23)cc1	none (no result: RE007 growth inh, LmPK inhibitor, Shiga inhibitor, FBPA Giardia inh, CHX counter)
Cc1cc(=O)oc2cc(NC(=O)CCC(=O)O)ccc12	none
CN(C(=O)c1cccnc1)c1nnc(-c2cccnc2)s1	none
Nc1c(Cl)ncnc1NCCc1ccc(O)cc1	none
COc1cccc(-c2nnc(-c3ccc(C(F)(F)F)cc3)o2)c1	Shiga inhibitor 49, CHX counter 27
O=C(CSc1ccc(-c2nc3ccccc3[nH]2)cn1)N1CCN(C(=O)c2ccco2)CC1	TbPYK inhibitor inconclusive
O=C(Cc1ccc2cccnc2c1)c1ccc(O)cc1O	Shiga inhibitor 34, CHX counter 29
CC1Cc2ccccc2N1C(=O)CSC1=NCCS1 (centres undefined)	none
Cc1cccc(C(=O)N=c2sccn2C)c1[N+](=O)[O-]	Shiga inhibitor 74, CHX counter 50 (no result: FBPA Giardia inh)
O=C(Nc1c(C(=O)O)oc2ccccc12)c1ccc(C(F)(F)F)cc1	none (no result: RE007 growth inh, LmPK inhibitor, Shiga inhibitor, FBPA Giardia inh, CHX counter)
Cc1cc(/C=N/n2c(COc3ccccc3C)nc3ccccc3c2=O)c(O)c([N+](=O)[O-])c1	Shiga inhibitor 57, CHX counter 62
O=C(Nc1ccc(F)cc1F)c1cc(Cl)sc1Cl	CHX counter 30.0
O=C(Nc1ccc2c(c1)CCCN2C(=O)c1cccs1)c1cccc(C(F)(F)F)c1	none (no result: RE007 growth inh, LmPK inhibitor, Shiga inhibitor, FBPA Giardia inh, CHX counter)
CC(=O)c1ccc(-c2ccc(C(=O)NC3CCCCCC3)o2)cc1	Shiga inhibitor 41.3, CHX counter 27.5
O=[N+]([O-])c1cc(/C=N/N2CCN(c3ccccc3)CC2)ccc1Cl	none
CCC(=O)N1CCc2cc(S(=O)(=O)CCC(=O)NCc3ccccc3Cl)ccc21	none (no result: RE007 growth inh, LmPK inhibitor, Shiga inhibitor, FBPA Giardia inh, CHX counter)
O=[N+]([O-])c1ccccc1/C=N/Nc1nccnc1Cl	LmPK inhibitor inconclusive, Shiga inhibitor 124, CHX counter 50
CC(=O)C1[C@H](N(C)C)CC2C3CC=C4CC(O)CC[C@]4(C)C3CC[C@@]21C (some centres undefined)	none
CC(C)(C)c1ccc(C(=O)Nc2nnc(Cc3c[nH]c4ccccc34)s2)cc1	none
Cc1ccc(NC(=O)CC2NCCNC2=O)cc1 (centres undefined)	CHX counter 11
COc1ccc(-c2cc(C(=O)N3CCN(C(c4ccccc4)c4ccccc4)CC3)no2)cc1	none
CC1CC(C)CN(CC(=O)c2ccc(OC(F)F)cc2)C1 (centres undefined)	Shiga inhibitor 26, CHX counter 34
CC(C)CC(=O)OCc1cn(-c2ccccc2)nn1	Shiga inhibitor 53.3, CHX counter 23.4
COc1cccc(NC2SC(=O)N(c3ccccc3)C2=O)c1 (centres undefined)	Shiga inhibitor 61, CHX counter 43
O=C(N/N=C/c1ccc[nH]1)c1c[nH]c2ccccc12	Shiga inhibitor 111, CHX counter 52
O=C(c1ccc(OC2CCN(CCc3ccccc3)CC2)cc1)N1CCCC(CCCO)C1 (centres undefined)	none
CCN(CC)c1ccc(NC(=O)Nc2cccc(C(C)=O)c2)cc1	Shiga inhibitor 46, TbPYK inhibitor inconclusive
O=C(Nc1ccccc1)C1=C[C@H](c2ccc(Br)cc2)C[C@H](OCc2ccc(CO)cc2)O1	Shiga inhibitor 69, CHX counter 41
Cc1cc(NC(=O)C2CC=CCC2C(=O)O)ccc1NC(=O)c1ccccc1 (centres undefined)	Shiga inhibitor 24.8 (no result: FBPA Giardia inh)
COCCN(C(=O)c1ccccc1)c1nnc(-c2cccnc2)s1	none
CCc1ccccc1NC(=O)c1ccc2[nH]c(C)c(C)c2c1	none (no result: RE007 growth inh, LmPK inhibitor, Shiga inhibitor, FBPA Giardia inh, CHX counter)
Cc1ccc(S(=O)(=O)Nc2ccc(-c3cn4ccc(C)cc4n3)cc2)cc1	none
Cc1cccnc1CCNC(=O)c1ccc(OC2CCN(Cc3ccccn3)CC2)cc1	CHX counter 18 (no result: FBPA Giardia inh)
CCOc1cc(/C=C2/SC(=S)N(CC3CCCO3)C2=O)ccc1O (centres undefined)	none
Fc1ccc(-n2c(-c3ccco3)nc3nc4ccccc4nc32)cc1	none
COc1ccc(NC(=O)Nc2ccc3oc(C)nc3c2)cc1	Shiga inhibitor 67, CHX counter 30
Cc1oc(C)c2c(=O)cc(-c3ccc4c(c3)OCO4)cc(OC(=O)c3ccccc3Br)c12	none (no result: RE007 growth inh, LmPK inhibitor, Shiga inhibitor, FBPA Giardia inh, CHX counter)
COc1cccc(C(=O)Nc2nc3c(c(=O)[nH]2)CCCC3)c1	CHX counter 20
CCCOc1cccc(C(=O)N(Cc2sccc2C)C2CCS(=O)(=O)C2)c1 (centres undefined)	none (no result: RE007 growth inh, LmPK inhibitor, Shiga inhibitor, FBPA Giardia inh, CHX counter)
O=C(COc1ccc(C(=O)c2ccccc2)cc1)NC1CCCCCC1	none
COc1ccc(C(=O)NCc2cccnc2)cc1OC	none
O=C(N/N=C/c1cccc(O)c1)c1cc(-c2ccc3c(c2)OCO3)n[nH]1	CHX counter 10
